From PubChem BioAssay AID590 (National Center for Advancing Translational Sciences (NCATS), 2007)
Screen size: about 59,000 compounds; about 6,500 (11%) were called active. About 15% were inconclusive and are not listed. Rule as the data show it: active = max dye-equivalent concentration above about 10 nM; inconclusive = mostly about 1.1 nM to 9.6 nM; inactive = weaker than that. The full list was thinned out, with actives kept by preference. A structure can be active in one record and inactive in another.

assay: qHTS Assay for Spectroscopic Profiling in A350 Spectral Region; details: Compound autofluorescence, 340/450 nm, Alexa 350 dye-equivalents; hits give high values

Structure (SMILES) | max dye-equivalent concentration | outcome
O=C(Nc1ccccc1F)c1cc(S(=O)(=O)N2CCCCC2)cs1 | inactive | 
O=C(CC1Nc2ccccc2NC1=O)Nc1ccccc1 (stereo not given) | 100 nM (active) | 
COc1ccc(OCC(=O)N2CCN(C(=O)COc3ccccc3)CC2)cc1 | inactive | 
CCOC(=O)CN(C)Cc1c[nH]c2ccccc12 | inactive | 
O=C(Nc1cccnc1)c1ccc2c(c1)OCO2 | inactive | 
CC1(C)Cc2ccccc2-c2nnc(-c3cccc(O)c3)n21 | inactive | 
Cc1cc(N2CCCC2=O)cc(C)c1S(N)(=O)=O | inactive | 
C#CCNc1nc(C(C)C)nc2c1nnn2Cc1ccccc1F | inactive | 
CCC(c1nnnn1C1CCCC1)N1CCN(C(=O)c2ccco2)CC1 (stereo not given) | inactive | 
O=C(CSc1nnc(-c2cccs2)n1-c1ccccc1)N1CCN(C(=O)c2ccco2)CC1 | inactive | 
O=C(COC(=O)C12CC3CC(CC(C3)C1)C2)NCc1ccco1 | 16 nM (active) | 
CC1(C)CC(CCC(=O)Nc2ccccc2Cl)C(=O)O1 (stereo not given) | inactive | 
N#Cc1cccc(-c2ccc3ncnc(NCc4cccs4)c3c2)c1 | inactive | 
CC(C[N+](C)(C)C)OC(N)=O (stereo not given) | inactive | 
CCCCCN(C(=O)NC(=O)Nc1ccccc1C)S(C)(=O)=O | inactive | 
CSCCC(NS(=O)(=O)/C=C/c1ccccc1)C(=O)N1CCC(C)CC1 (stereo not given) | inactive | 
O=C(Cn1cnc2c(cnn2-c2ccccc2)c1=O)NCc1ccccc1 | inactive | 
COCCNC(=O)C(c1ccc(C)o1)N(Cc1ccccc1)C(=O)Cn1nnc2ccccc21 (stereo not given) | inactive | 
CCOC(=O)CNC(=O)CSc1nnc(COc2ccc(Cl)cc2)n1CC | inactive | 
O=C(CCCn1c(=O)oc2ccccc21)Nc1cccnc1 | inactive | 
O=C(O)Cc1ccc(-c2ccccc2)cc1 | 47 nM (active) | inactive
CC(=C1C(=O)c2ccccc2C1=O)N1CCN(c2ccccn2)CC1 | inactive | 

Structure (SMILES) | max dye-equivalent concentration | outcome
C=CCn1c(C2CC(=O)N(c3ccc(C)cc3)C2)nc2ccccc21 (stereo not given) | inactive | 
CN(C)CCCn1c2ccccc2c2cnccc21 | inactive | 
Cc1cccc(N(CC(O)CN(C)C)S(=O)(=O)c2ccccc2)c1 (stereo not given) | inactive | 
O=C(C1CCCO1)N(Cc1ccccc1)c1ccccc1 (stereo not given) | inactive | 
Cc1ccsc1C(=O)OCC(=O)c1cc2ccccc2o1 | inactive | 
O=C(Nc1ncccn1)c1cccs1 | inactive | 
O=C(CN1C(=O)CCC1=O)Nc1ccc(S(=O)(=O)N2CCOCC2)cc1 | inactive | 
CCCn1c(=O)c2ccccc2n2c(SCC(=O)/C(C#N)=C(\C)N)nnc12 | inactive | 
O=C(Nc1cccc(F)c1)N1CC2(CCN(C(=O)c3csnn3)CC2)C1 | inactive | 
COc1ccc(-c2nnc(SCC(=O)c3cccs3)o2)c(OC)c1 | inactive | 
c1nc(COc2nsnc2N2CCOCC2)cs1 | inactive | 
CC(=O)N1CCC(C(=O)Nc2nc(-c3ccccc3)ns2)CC1 | 1700 nM (active) | 
Cc1cc(C)c2[nH]c(=O)c(C(c3nnnn3Cc3ccc4c(c3)OCO4)N3CCCC3)cc2c1 (stereo not given) | inactive | 
Cc1ccc(-n2ncc3c(N4CCN(c5ccc(F)cc5)CC4)ncnc32)c(C)c1 | inactive | 
CCn1c(Cc2ccccc2)nnc1SCc1nc2ccccc2c(=O)[nH]1 | inactive | 
COC(=O)c1ccccc1NC(=O)C1CCN(S(=O)(=O)c2cc(OC)ccc2OC)CC1 | inactive | 
CCc1nnc(NS(=O)(=O)c2ccc(NS(=O)(=O)c3ccccc3)cc2)s1 | inactive | 
CCOc1cc(C2C(C(=O)OC)=CN(C3CCCC3)C=C2C(=O)OC)cc(Br)c1O | 230 nM (active) | 
C[C@H](NC(=O)NCCc1ccccc1)C(=O)O | inactive | 
COc1cccc(Cn2c(=O)cnc3cncnc32)c1 | inactive | 
Cc1nc2nc[nH]n2c(=O)c1NC(=O)c1cccc(OCC(C)C)c1 | inactive | 
O=C(NCc1ccco1)c1nc2ncccn2n1 | inactive | 

Structure (SMILES) | max dye-equivalent concentration | outcome
CC(C(=O)Nc1ccccc1-c1ccccc1)N1CCOCC1 (stereo not given) | inactive | 
O=C1CC2(CCCCC2)Oc2ccc(OCC(=O)N3CCOCC3)cc21 | 1100 nM (active) | 
O=C(O)c1ccc(C(=O)O)c2c(C(=O)O)ccc(C(=O)O)c12 | inactive | 
COc1ccc2[nH]c(=O)c(-c3noc(-c4ccc(F)cc4)n3)cc2c1 | 14 nM (active) | 
COc1cccc(NC(=O)c2ccccc2SC)c1 | inactive | 
COc1ccc(OC)c(NC(=O)CSc2nc3cccnc3n2C)c1 | inactive | 
CC1(C)SC2c3ccccc3C(=O)N2[C@@H]1C(=O)NCc1ccco1 (stereo not given in full) | inactive | 
CCOC(=O)C1(Cc2ccc(O)cc2)NC(c2ccccc2F)C2C(=O)N(C)C(=O)C21 (stereo not given) | inactive | 
CC[C@@H]1Cc2cc(O)ccc2C2=C1c1ccc(O)cc1C[C@H]2CC | 260 nM (active) | 
COc1ccc(S(=O)(=O)N2CCOCC2)cc1C(=O)Nc1nc2ccccc2s1 | 26 nM (active) | 
CCCOC(=O)Cc1c(O)c2ccccc2[nH]c1=O | inactive | 
COc1ccccc1N=C1SC(C)CN1C(=O)C1CCC1 (stereo not given) | inactive | 
Cc1cnc(CNc2cc(-c3c(C)noc3C)ncn2)cn1 | 22 nM (active) | 
CCC1(C)Cc2c(sc3nc4n(c(=O)c23)CCCS4)CO1 (stereo not given) | 56 nM (active) | 
CCOc1ccc2nc(NC(=O)CSc3nc4c(c(=O)n(C)c(=O)n4C)n3CC)sc2c1 | inactive | 
COc1ccc(Cc2nnc(NC(=O)Cc3cccs3)s2)cc1 | inactive | 
Cc1ccc(S(=O)(=O)N2CCC(N3CCCCCC3)CC2)cc1 | inactive | 
CCOc1ccc2[nH]c(=O)c(CN(CCCO)C(C)=O)cc2c1 | 290 nM (active) | 
CC1(C)CC(=O)c2sc(N)nc2C1 | inactive | 
COC(=O)c1sc(=S)n(-c2ccccc2)c1N | inactive | 
O=C(c1cccnc1NCc1ccccc1)N1CCOCC1 | inactive | 
CNC(=O)c1nnn(-c2ccccc2)c1C(=O)NC | inactive | 

Structure (SMILES) | max dye-equivalent concentration | outcome
COc1ccccc1-c1nc(NCCNC(C)=O)c2ccccc2n1 | inactive | 
CCCc1nc(-c2ccccc2O)n(-c2ccccc2)n1 | inactive | 
O=C(CCC(=O)c1cccs1)NCc1ccccc1 | inactive | 
Cc1ccc(C(=O)COc2cccc(NC(=O)c3ccco3)c2)cc1 | inactive | 
Cn1c(NC(=O)c2ccco2)c(-c2ccccc2Cl)c(=O)c2ccccc21 | inactive | 
CCOc1ccc(CNC(=O)C2CCC(=O)N2C2CCCC2)cc1OC (stereo not given) | inactive | 
CCOc1nc(-c2ccc(OC)cc2)ccc1-c1noc(-c2cc(OC)c(OC)c(OC)c2)n1 | 81 nM (active) | 
CCOC(=O)c1c(C)[nH]c(C(=O)NCc2ccccc2OC)c1C | inactive | 
CN(C)c1ccnc2sc3c(=O)n(Cc4ccccc4)cnc3c12 | 32 nM (active) | 
CCOC(=O)N1CCN(Cc2oc(CO)cc(=O)c2O)CC1 | inactive | 
Cc1cc(O)ccc1-c1cnc2ccccc2n1 | inactive | 
CCCC(=O)Nc1cccc(-c2cn3ccsc3n2)c1 | inactive | 
CN(C(=O)COc1ccccc1)c1nnc(-c2ccncc2)s1 | inactive | 
O=C(CN(c1ccc2c(c1)OCCO2)S(=O)(=O)c1ccccc1)Nc1ccc2c(c1)OCO2 | inactive | 
COc1ccc(S(=O)(=O)NC(CC(=O)NCc2ccccc2OC)c2ccco2)cc1 (stereo not given) | inactive | 
C#CCN1C(=O)C(O)(CC(=O)c2cc(OC)ccc2OC)c2ccccc21 (stereo not given) | 14 nM (active) | 
CC(C)OC(=O)C(C#N)c1nc2ccccc2nc1N1CCN(Cc2ccccc2)CC1 (stereo not given) | inactive | 
Cc1ccc(C(=O)NC2CC(C)(C)NC(C)(C)C2)c(C)c1 | inactive | 
COCCCNC(=O)c1ccc2c(c1)ncn2-c1ccccc1OC | inactive | 
CC(C)(C)n1nnnc1C(c1cccs1)N(Cc1cccnc1)CC1CCCO1 (stereo not given) | inactive | 
O=C(Nc1cccc(F)c1)N1CCC2(CC1)CCN(S(=O)(=O)c1ccccc1)CC2 | inactive | 
Cc1cc(NC(=O)COn2nnc3ccccc32)no1 | inactive | 

Structure (SMILES) | max dye-equivalent concentration | outcome
CCN1CCN(c2ncnc3c2oc2nc(C)c4c(c23)CC(C)(C)OC4)CC1 | inactive | 
COc1ccc(CSc2nc(N3CCOCC3)c3c(c2C#N)CC(C)(C)OC3)cc1 | 34 nM (active) | 
Nc1ccc2c3c(cccc13)C(=O)NC2=O | inactive | 
Cc1nc2nc3c(cn2n1)C(=O)CC(c1ccccc1)C3 (stereo not given) | inactive | 
CC(C)C(=O)Nc1cccc(C(=O)Nc2ccc3c(c2)OCO3)c1 | inactive | 
COc1ccccc1CNc1nc(-c2c(C)noc2C)nc2ccccc12 | inactive | 
COc1ccc(CN(C(=O)c2cccs2)c2nccs2)cc1OC | inactive | 
c1ccc(CCn2nnnc2CN2CCN(C3CCCC3)CC2)cc1 | inactive | 
Cc1noc(C)c1-c1nccc(N2CCOCC2)n1 | inactive | 
Cc1cc2nc(-c3ccc(NC(=O)c4cccnc4)cc3)oc2cc1C | 90 nM (active) | 
CC(C)(C)OC(=O)c1c(N)n(CCCN2CCCC2=O)c2nc3ccccc3nc12 | 9100 nM (active) | 
O=C(O)CN1C(=O)CC(Cc2ccccc2)C1=O (stereo not given) | inactive | 
O=c1c(-c2cccs2)nc2cnc(Oc3ccccc3)nc2n1-c1ccccc1 | 21 nM (active) | 
CCOC(=O)c1cc(-c2ccc(Cl)s2)nc2c1c(C)nn2C | 240 nM (active) | 
CCOC(=O)N1CCC(NC(=O)C(C)n2c3ccccc3c3cnn(C)c(=O)c32)CC1 (stereo not given) | inactive | 
O=C(c1csnn1)N1CCC[C@@]2(CCN(c3cccc(-c4ccccc4)c3)C2)C1 | inactive | 
O=C(NCC12CC3CC(C1)CC(CNC(=O)N1CCCC1)(C3)C2)N1CCCC1 | inactive | 
CCCC(=O)N(CCc1ccccc1)Cc1nc2ccccc2c(=O)[nH]1 | inactive | 
COC(=O)c1ccc(Oc2nc(Nc3ccc(F)cc3)nc(N3CCCC3)n2)cc1 | inactive | 
CCOc1ccccc1NC(=O)Nc1cc(OC)ccc1OC | inactive | 
CC(C)C(c1nnnn1Cc1ccccc1)N1CCC(C(N)=O)CC1 (stereo not given) | inactive | 
